# Screen size: about 56,000 sequences; about 2,300 (4.1%) were called active. No stated cut-off is given here; in the data, active = GI50 up to about 1.1 µM and inactive = higher. The list is a sample of the results. Results with a measured potency or affinity are listed apart.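 Cultured in 96-well plates, cells were exposed to test compound for 48 hours across five concentrations. At the GI50, growth is halved.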
# Tested on: TK-10
# Assay: NCI tumour cell line growth inhibition, 48 h
row,Substance,GI50
1,"[Bis(aminomethyl)ethylmethylsilane]tetrachloroplatinum(IV), CHEMBL2146192",13.1 µM
2,"[Bis(aminomethyl)tetramethylenesilane]dichloropaltinum(II), CHEMBL2146205",32.2 µM
3,"[Bis(aminomethyl)dimethylsilane]tetrachloroplatinum(IV), CHEMBL2146190",9.48 µM
4,"[Bis(aminomethyl)diethylsilane]tetrachloroplatinum(IV), CHEMBL2146203",13.4 µM
5,"mu-(1,7-nanodiamine-N,N')bis-(cis-aminedichloroplatimum (II)), CHEMBL2146215",62.8 µM
6,"[Bis(aminomethyl)pentamethylenesilane]tetrachloropaltinum(IV), CHEMBL2146204",17.1 µM
7,"[Bis(aminomethyl)dimethylsilane]dichloroplatinum (II), CHEMBL2146201",24.6 µM
8,"cis-Bis[[(trimethylsilyl)methyl]amino]tetrachloroplatinum(IV), CHEMBL2146191",13.2 µM
9,"CISPLATIN, CHEMBL11359",6.64 µM
10,"[Bis(aminomethyl)tetramethylenesilane]tetrachloropaltinum(IV), CHEMBL2146189",9.91 µM
11,"[Bis(aminomethyl)pentamethylenesilane]dichloropaltinum(II), CHEMBL2146202",12.7 µM

# Reference: ChEMBL document CHEMBL1201862, “PubChem BioAssay data set” (2004)
